From PubChem BioAssay AID689 (Sanford-Burnham Center for Chemical Genomics, 2007)
The campaign covered roughly 62,000 compounds. About 80 (0.1%) were called active. How the calls were made is not given here. These entries were drawn from the full list. Potency and affinity values are given separately.

biological target: Ephrin type-A receptor 4 (Mus musculus) (UniProt Q03137); assay: EphA4 ligand-binding antagonists – biochemical, colorimetric, mouse EphA4, primary screen (AID 689); conditions: EphA4-AP binding to KYL peptide, pNPP A405, at 10 µM, stronger effect = higher value
Sequence (Q03137 whole entry, looked up): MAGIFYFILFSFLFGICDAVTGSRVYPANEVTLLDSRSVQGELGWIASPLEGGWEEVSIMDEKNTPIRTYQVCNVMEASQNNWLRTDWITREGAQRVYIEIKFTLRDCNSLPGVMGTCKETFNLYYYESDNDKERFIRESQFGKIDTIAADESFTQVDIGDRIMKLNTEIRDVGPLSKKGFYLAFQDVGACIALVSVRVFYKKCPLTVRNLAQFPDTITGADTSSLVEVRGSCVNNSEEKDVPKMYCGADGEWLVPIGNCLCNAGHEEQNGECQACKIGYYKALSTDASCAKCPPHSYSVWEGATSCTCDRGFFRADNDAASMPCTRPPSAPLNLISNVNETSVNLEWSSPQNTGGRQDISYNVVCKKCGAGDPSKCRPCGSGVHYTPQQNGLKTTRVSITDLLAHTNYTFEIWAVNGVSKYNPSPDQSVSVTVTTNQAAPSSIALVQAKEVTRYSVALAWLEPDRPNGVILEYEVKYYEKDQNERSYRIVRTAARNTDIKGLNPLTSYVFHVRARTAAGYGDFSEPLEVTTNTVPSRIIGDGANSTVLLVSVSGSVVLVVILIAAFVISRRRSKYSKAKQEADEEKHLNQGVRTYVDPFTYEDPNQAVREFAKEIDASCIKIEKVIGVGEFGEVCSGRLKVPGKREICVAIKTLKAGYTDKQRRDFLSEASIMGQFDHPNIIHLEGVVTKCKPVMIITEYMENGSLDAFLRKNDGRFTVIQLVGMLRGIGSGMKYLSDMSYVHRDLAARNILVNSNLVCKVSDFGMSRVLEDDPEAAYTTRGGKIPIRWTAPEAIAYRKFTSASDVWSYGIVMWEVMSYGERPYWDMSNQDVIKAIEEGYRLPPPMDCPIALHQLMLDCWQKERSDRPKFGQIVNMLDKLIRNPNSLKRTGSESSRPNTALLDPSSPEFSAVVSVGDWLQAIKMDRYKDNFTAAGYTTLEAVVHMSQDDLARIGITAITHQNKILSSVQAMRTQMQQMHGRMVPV

inhibition, inactive:
CCCOc1nc2c(c(=O)n(C)c(=O)n2C)n1CCC -3.5%
CC(=O)c1c(C)n(-c2ccccc2)c2ccc(OCC(O)CN3CCOCC3)cc12 (stereo not given) -25.3%
Cn1c(=O)n(C)c2cc(S(=O)(=O)NCc3ccco3)ccc21 -8%
N#CC(c1ccc(O)cc1)N1CCCCC1 (stereo not given) 0.9%
Cc1ccc(NC(=O)N2CCC(C(=O)NCC(C)C)CC2)cc1 -0.8%
CC(C)OCCCNC(=O)C1CCC(=O)N1C(C)C (stereo not given) -3.7%
COc1ccc(S(=O)(=O)Nc2ccc(NS(=O)(=O)c3ccc(OC)cc3)c3ccccc23)cc1 -1.5% [this sample at 5 µg/mL]
CCc1ccc(S(=O)(=O)Nc2cc(Br)c(O)c3ccccc23)cc1 2.2% [this sample at 5 µg/mL]
Cc1ccc(S(=O)(=O)Oc2cccc(N3C(=O)C4CC=CCC4C3=O)c2)cc1 (stereo not given) -10.4%
CCN(CC(=O)Nc1ccc2c(c1)OCCO2)c1ccc(S(=O)(=O)N2CCOCC2)cn1 -6.5%
O=C(Cc1cccs1)N1CCN(c2cccc(Cl)c2)CC1 11.4% [this sample at 5 µg/mL]
COc1cccc(C2CC(=O)N3CN(c4ccccc4F)CSC3=C2C#N)c1 (stereo not given) 12.3%
COc1ccc(C2CC(=O)N3CN(c4ccccc4F)CSC3=C2C#N)cc1OC (stereo not given) -4.9%
CCOC(=O)c1c(NC(=S)Nc2ccccc2)sc2c1CCN(CC)C2 0.4%
CCOC(=O)c1c(NC(=S)Nc2ccccc2)sc2c1CCCCC2 1.6%
Cc1ccc2[nH]c(=O)c(CN(CCCN3CCOCC3)C(=O)NC3CCCCC3)cc2c1 -12%
COc1ccccc1Cc1noc(C(C)(C)NC(=O)c2ccccc2)n1 9%
CN(C)CCCNC(=O)CC(c1ccc(F)cc1)c1ccco1 (stereo not given) -15.3%
CCOC(=O)C1=C(c2ccccc2)N=c2s/c(=C\c3ccc(O)cc3)c(=O)n2C1c1cccs1 (stereo not given) 23.9%
CCOC(=O)C1=C(c2ccccc2)N=c2s/c(=C\c3ccc(O)c(OC)c3)c(=O)n2C1c1ccc(OC)cc1 (stereo not given) 7.7% [this sample at 5 µg/mL]
O=C(O)CCC(=O)NCCn1c(-c2ccccc2)csc1=Nc1ccccc1 -2.4%
CCOc1ccc(-c2nn(-c3ccccc3)cc2/C=C2\SC(=S)N(CCOC)C2=O)cc1 24.2% [this sample at 5 µg/mL]
O=C1/C(=C\c2cccnc2)SC(=S)N1C1CCS(=O)(=O)C1 (stereo not given) 1.1%
CCN(Cc1ccccc1)C(=O)c1ccc([N+](=O)[O-])cc1 1.5% [this sample at 5 µg/mL]
Nc1ccc(N(c2ccccc2)c2ccc(N)cc2)cc1 5.1%
CCOc1ccc(S(=O)(=O)N(CC(=O)Nc2ccccc2C)c2ccc(C)cc2)cc1 2% [this sample at 5 µg/mL]
Cc1cccc2sc(NC(=O)c3ccccc3C(=O)O)nc12 -11.2% [this sample at 5 µg/mL]
Cc1cccc2sc(NC(=O)c3ccc(Cl)s3)nc12 -3.3%
CCOC(=O)C(O)(CCC(O)(C(=O)OCC)C(=O)OCC)C(=O)OCC -4.3%
O=C1CCC(C23CC4CC(CC(C4)C2)C3)=NN1 -8.4% [this sample at 5 µg/mL]
Oc1ccc(-c2cn3c(n2)SCC3)cc1 4.1%
Cc1nc(-c2ccc(O)c(O)c2)cs1 1.8%
Cc1onc(-c2ccccc2Cl)c1C(=O)Nc1ccc(N2CCOCC2)cc1 1.6%
O=C1c2nc3ccccn3c2C(=O)N1Cc1ccccc1 6.8%
CCOc1ccc(S(=O)(=O)N(CC(=O)O)c2ccccc2)cc1 0.2%
Cc1ccc(N(CC(=O)N/N=C/c2ccco2)S(=O)(=O)c2ccccc2)cc1 15.6%
Cc1ccc(-c2nc3ncccc3o2)cc1NC(=O)COc1ccccc1 4.8%
CCOC(=O)c1cnc2c(OC)cccc2c1N1CCN(c2ccccc2OC)CC1 3.2%
Cc1cccc(Cn2cc(/C=C/[N+](=O)[O-])c3ccccc32)c1 40.7%
O=[N+]([O-])/C=C/c1cn(Cc2ccc(F)cc2)c2ccccc12 30.9%
Cc1ccc(NC(=O)N2Cc3ccccc3CC2C(=O)NC(C)(C)C)cc1 (stereo not given) 1%
O=C(/C=C/c1ccc2c(c1)OCO2)c1ccc(Br)cc1 3.2% [this sample at 5 µg/mL]
CNc1ccc(Br)cc(C(=O)/C=C/c2ccc3c(c2)OCO3)c1=O 32.2%
CCOC(=O)c1sc(NC(NC(=O)c2ccco2)(C(=O)OC)C(F)(F)F)nc1C (stereo not given) 4.3%
CCN1/C(=C/C(C)=O)Sc2ccccc21 -0.8% [this sample at 5 µg/mL]
CCN1/C(=C/c2ccc3ccccc3[n+]2CC)C=Cc2ccccc21 2%
Cn1c(=O)[nH]c(=O)c2c1nc(CN1CCN(c3cccc(Cl)c3)CC1)n2CCN1CCOCC1 8.6%
O=C(c1sc2ccccc2c1Cl)N(Cc1ccco1)C1CCS(=O)(=O)C1 (stereo not given) -4.2%
COc1ccccc1C1C(C(N)=O)=C(C)Nc2nc(-c3ccccc3Cl)nn21 (stereo not given) -24.8%
Cc1cc(/C=C2\SC(=S)NC2=O)c(C)n1C1CC1 9.1%
Cc1cc(C=C2C(=O)N(C)C(=O)N(C)C2=O)c(C)n1C 3.4% [this sample at 5 µg/mL]
O=C(c1ccccc1)N1CCN(C(=O)C23CC4CC(CC(C4)C2)C3)CC1 -9.8%
O=C1c2ccccc2NC(c2ccc(Cl)c(Cl)c2)N1Cc1ccccc1 (stereo not given) 7.9% [this sample at 5 µg/mL]
Cc1ccc(C)c(S(=O)(=O)Nc2ccccc2)c1 5.9% [this sample at 5 µg/mL]
CCOc1cc(C(=S)N2CCOCC2)ccc1OS(=O)(=O)c1ccc(NC(C)=O)cc1 -6.9%
